# Bioassay records from PubChem BioAssay.
# A selection: hits, their analogues and other compounds. The true share with any hit is near 7.2%.
# Efflux pump inh: blocks antifungal efflux pumps in multiplex yeast assay. S. cerevisiae Candida pump triplex, Nile Red efflux. inhibition, % at 10 µM. 0.44% of 330,000 active. AID 485275;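 active means plate passing quality check with inhibition over a set limit, or well fluorescence over plate mean plus 4 SD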;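 further: Nile Red retained in pooled yeast measured as flow cytometry median fluorescence; 0% = buffer negative control and 100% = Enniatin B positive control; higher means more Nile Red kept so more efflux inhibition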
# SUMO Mot1 rescue: SUMOylation pathway inhibition by Mot1-301 growth rescue. 1% of 320,000 active. growth rescue, % at 18.8 µM. S. cerevisiae Mot1-301 growth rescue, ATP luminescence, 38.5C; percent above DMSO median, 100 means doubled. AID 2716;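 active means every valid replicate shows activation above 250% relative to neutral control wells; inactive means the rest, any valid replicate at or below 250%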;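 further: OY570 slx delta 5 strain wells were the positive control but not used for scaling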
# VLA-4 inh: inhibition in a human VLA-4 binding assay; P13612; VLA-4 expressing cells, ligand binding flow cytometry; 0.2% of 330,000 active; inhibition, % (about 7 µM as worked out from the volumes in the protocol); in the data active means inhibition above about 50%
# A1 inh: inhibitors of the anti-apoptotic protein A1, read as caspase activation. MEF A1-2A-BIM cells, Caspase-Glo 3/7 luminescence, 3 h; percent of clofoctol response, vehicle zero. caspase activation, % (test concentration not listed). 0.066% of 330,000 active. AID 2462;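 active means over half of replicate activation scores above 10%, or exactly half above 10 with the replicate mean above 10; inconclusive means replicate mean below 10 yet half the replicates above 10; inactive means over half of replicates below 10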
# AHR act: activates the human aryl hydrocarbon receptor; P35869; AHR-responsive luciferase reporter cells, luminescence; activation, % at 5 µM; 2.5% of 320,000 active; in the data active means activation above about 47%;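 further: 0% = vehicle wells and 100% = reference agonist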
# ALR H2O2 inh: inhibitors of human sulfhydryl oxidase ALR. 3.8% of 290,000 active. AID 485317. inhibition, % (no concentration beside the values). purified ALR, DTT oxidation, H2O2 HRP-luminol luminescence. P55789;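 active means mean replicate inhibition above about 79%, with every replicate also reaching it, limit read from the data; inconclusive means only one of the two criteria met; inactive means mean below limit and not every replicate reaching it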
# Target sequence (P55789 whole entry, looked up): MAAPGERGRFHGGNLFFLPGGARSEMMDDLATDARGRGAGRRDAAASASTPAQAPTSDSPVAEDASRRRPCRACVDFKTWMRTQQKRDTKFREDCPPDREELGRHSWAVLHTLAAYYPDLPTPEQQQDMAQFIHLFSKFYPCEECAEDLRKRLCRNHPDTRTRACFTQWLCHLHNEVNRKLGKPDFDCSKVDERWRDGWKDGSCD
# Yeast cmpd fluor: compound fluorescence in yeast efflux pump counter-screen; shares compounds with Efflux pump inh; fluorescence ratio to DMSO, % at 10 µM; S. cerevisiae AD/pABC3, flow cytometry; 4% of 1,700 active;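 active means fluorescence ratio to DMSO above its plate's cutoff, the plate mean ratio plus 5 SD, cut at about 210% in these data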;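 further: unstained yeast with no Nile Red so the signal is compound autofluorescence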
# CaMdr1 efflux inh: Candida Mdr1 efflux pump inhibition; shares compounds with Efflux pump inh; S. cerevisiae AD/CaMDR1, Nile Red efflux, flow cytometry; inhibition, % at 10 µM; 1% of 1,700 active; AID 588518; in the data active means inhibition above about 26%;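 further: 0% = DMSO vehicle and 100% = reference inhibitor; higher means more Nile Red retained so more efflux inhibition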
# Cdr2 pump inh: blocks the Candida albicans Cdr2 efflux pump in yeast; Nile Red retention ratio vs DMSO, % at 10 µM; shares compounds with Efflux pump inh; S. cerevisiae AD/CaCDR2, Nile Red retention, flow cytometry; 4% of 1,700 active; in the data active means Nile Red retention ratio vs DMSO above about 190%;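 further: higher ratio means more blocking of Cdr2 efflux of the dye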
# Cdr1 pump inh: inhibitors of Candida albicans Cdr1 efflux pump. shares compounds with Efflux pump inh. S. cerevisiae AD/CaCDR1, Nile Red efflux, flow cytometry. 1% of 1,700 active. inhibition, % at 10 µM;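 active means inhibition above the screen-wide mean plus twice its standard deviation, cut at about 32% in these data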
# An asterisk follows results filed as active; i = inactive; ? = inconclusive; nt = not tested or not shown.
SMILES,Efflux pump inh,SUMO Mot1 rescue,VLA-4 inh,A1 inh,AHR act,ALR H2O2 inh,Yeast cmpd fluor,CaMdr1 efflux inh,Cdr2 pump inh,Cdr1 pump inh
CCOC(=O)C1=C(Nc2ccccc2)CC(C)(O)C(C(=O)OCC)C1c1ccc(Br)cc1 (centres undefined),0.0,270.2,4.3,0.7,-0.9,2.5,nt,nt,nt,nt
COc1ccc(NC(=O)C2CCCN(S(=O)(=O)c3cccnc3)C2)c(OC)c1 (centres undefined),-0.1,-5.5,-2.7,1.2,4.8,nt,nt,nt,nt,nt
COC(=O)c1ccc(N2C(=O)Nc3ccccc3N2O)cc1,-0.1,4.8,7.0,1.4,-1.6,-0.2,nt,nt,nt,nt
O=C(Oc1ccccc1/C=C\C(=O)c1cc2ccccc2o1)c1ccccc1,15.7*,8.3,-10.6,-0.8,67.8*,9.9,103.0,-0.1,99.7,0.1
O=C(O)CN(c1ccccn1)S(=O)(=O)c1ccccc1,0.2,-12.0,3.2,0.6,3.6,0.0,nt,nt,nt,nt
COc1ccc(CN(CCO)CCO)cc1[N+](=O)[O-],0.3,-17.7,-1.7,-0.1,0.8,7.6,nt,nt,nt,nt
CCN(CC)c1ccc(N/C(N)=N/c2nc(C(F)(F)F)cc(=O)[nH]2)cc1,0.2,-3.8,7.7,1.2,18.6,-11.1,nt,nt,nt,nt
CCC(C)Sc1ccc([C@H]2N[C@@](Cc3ccccc3)(C(=O)OC)[C@H]3C(=O)N(CC)C(=O)[C@@H]23)cc1 (some centres undefined),0.2,-7.1,-0.5,?,-2.4,-2.6,nt,nt,nt,nt
O=C(Nc1nc(-c2ccccc2)cs1)NC1CCCCC1,0.1,3.7,-1.2,-0.2,-11.2,9.2,nt,nt,nt,nt
COc1ccc(NC(=O)N(C)C[C@H]2Oc3c(NC(=O)Nc4c(C)noc4C)cccc3C(=O)N([C@H](C)CO)C[C@@H]2C)cc1,-0.2,nt,23.5,nt,-0.6,nt,100.3,-0.3,109.4,-0.1
O=S(=O)(Nc1ccccn1)c1cc(Cl)ccc1Cl,-0.2,-14.9,3.6,-1.4,-0.3,-15.7,nt,nt,nt,nt
O=C(Nc1ccccc1O)c1ccccc1O,1.1*,5.9,-0.8,-5.4,131.4*,52.9,104.7,-0.1,97.5,0.0
CC(=O)N(C)c1ccc(NC(=S)NC(=O)/C=C/c2ccco2)cc1,0.6*,3.4,-6.1,-0.2,26.2,nt,106.2,-0.1,97.7,-0.1
CCCc1cc(=O)[nH]c(SCC(=O)NC(=O)c2ccccc2)n1,0.1,-12.2,28.6,-0.4,-1.5,-2.3,nt,nt,nt,nt
COC(=O)Cn1cc(/C=C/c2cc[n+](C)cc2)c2ccccc21,0.1,-23.4,-47.3,-0.6,6.0,-47.3,173.8,1.0,141.3,0.6
Cc1ncc(C(=O)O)c(C(=O)O)c1N,5.5*,-4.0,i,-0.6,0.6,-1.4,114.6,-0.3,108.3,0.1
O=C(CO/N=C/c1cccc([N+](=O)[O-])c1)NC1CCCCC1,8.3*,482.9,8.6,-0.7,2.1,-3.9,94.8,-0.2,111.6,-0.1
CCN(CC)c1ccc2c(Cl)c(Br)c(=O)oc2c1,8.6*,8.2,nt,1.5,53.2*,27.0,451.8*,1.1,504.4*,1.2
COc1cc(Nc2cc(C)nc3ncnn23)cc(OC)c1OC,-0.1,-14.0,2.5,0.2,-0.7,-7.9,nt,nt,nt,nt
COc1cccc(CN2CCNC(=O)C2CC(=O)N(C)C2CCOCC2)c1OC (centres undefined),-0.1,3.2,4.5,0.5,3.2,-29.8,nt,nt,nt,nt
CCOc1ccc(NC(=O)CSc2ncn[nH]2)c([N+](=O)[O-])c1,18.0*,-8.4,24.9,-0.8,-0.8,-15.4,98.2,-0.5,85.2,-0.1
CCN(CC)Cc1c(C(=O)N/N=C/c2ccc(C)o2)nnn1-c1nonc1N,-0.1,6.7,-7.3,0.2,0.2,-6.1,nt,nt,nt,nt
C=CCn1c(CCNC(=O)c2cccs2)nnc1SCC(=O)c1ccc(Cl)cc1,0.1,nt,-0.9,nt,0.1,nt,nt,nt,nt,nt
CCOC(=O)C1(CCc2ccccc2)CCN(C(=O)c2occc2C)CC1,-0.1,-3.0,3.1,-0.9,6.0,1.1,nt,nt,nt,nt
C#CC[N+](C)(C)CCCCCCCCCCCC,1.0*,50.1,15.4,-0.2,0.1,-33.9,100.0,-0.3,494.5*,-0.1
SMILES,Efflux pump inh,SUMO Mot1 rescue,VLA-4 inh,A1 inh,AHR act,ALR H2O2 inh,Yeast cmpd fluor,CaMdr1 efflux inh,Cdr2 pump inh,Cdr1 pump inh
Cc1ccc(CC(NC(=O)c2ccccc2)C(=O)NC(C)C(=O)O)cc1 (centres undefined),1.5*,-10.2,nt,0.1,-2.3,-3.7,98.2,-0.5,91.4,0.0
N#Cc1nc(-c2ccc(Cl)cc2)oc1NCCc1ccccn1,0.0,-4.4,-6.6,-0.2,2.1,8.4,nt,nt,nt,nt
COc1ccc(/C=N\NC(=O)c2ccccc2OC)cc1COc1c(F)c(F)c(F)c(F)c1F,9.2*,-14.6,-15.6,-0.3,35.3,4.3,98.6,-0.3,101.5,-0.4
NC1=NC[C@H](Cc2ccc(O)cc2)N1CCc1cccc(F)c1,0.0,-4.4,33.8,0.5,-0.7,9.9,90.1,-0.3,85.2,-0.2
CC(C)Sc1cc(N2CCOCC2)nc(-c2ccc(Cl)cc2)n1,0.0,1.2,-2.0,0.3,1.2,0.0,94.0,0.0,91.1,-0.1
COC(=O)c1ccc(CN2CCC(Oc3cccc(C(=O)N4CCCC4)c3)CC2)cc1,5.3*,-26.9,-0.2,-0.5,1.4,nt,116.4,0.1,116.6,0.1
CN(C)c1ccc(/C=C/C(=O)c2c(O)c3ccccc3oc2=O)cc1,1.4*,6.1,-39.2,0.5,6.7,25.1,182.0,1.5,222.7*,1.0
COc1ccc2[nH]cc(C(=O)CN3CCC(C)CC3)c2c1,8.2*,-5.7,-6.9,0.3,33.3,-16.0,104.6,0.1,112.2,0.1
CC(C)Oc1cccc(C(=O)C2CCCN(S(=O)(=O)C(C)C)C2)c1 (centres undefined),0.0,-25.9,10.7,-0.8,6.9,0.7,nt,nt,nt,nt
COc1ccc(N2CCN(c3nc4ccccn4c(=O)c3C=O)CC2)cc1,-1.2,46.4,-6.8,-0.3,2.2,?,nt,nt,nt,nt
c1ccc2c(-c3nnc(SCc4cn5ccccc5n4)o3)c[nH]c2c1,-0.1,-5.8,-8.6,-0.2,-1.5,34.2,nt,nt,nt,nt
